The values that follow come from PubChem BioAssay AID990 (National Center for Advancing Translational Sciences (NCATS), 2007).

Active and inactive are the calls of the source.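 The calls were made as follows: active = compound that made reporter-free parental cells show up as glowing objects under laser imaging, so likely a fluorescent false positive; inactive = the rest.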

The nature of this assay: Parental Cell Counter Screen Assay for Epigenetic Modulators. To be noted: parental c127i cells, compound fluorescence imaging, 30 h. The source says: NIH Molecular Libraries Screening Centers Network [MLSCN] NIH Chemical Genomics Center [NCGC] MLSCN Grant: 1 X01 MH079860-01 Assay Provider: Elisabeth D. Martinez, University of Texas SW Medical Center NCGC Assay Overview: This assay is a counter screen for the Locus Derepression (LDR) assay (PubChem AID 597). The LDR assay detects the derepression of a GFP reporter that is stably integrated in a region of the genome of murine c127i mammary cells that is presumably silenced. Compounds that cause derepression of the locus to express GFP are identified by enumerating GFP positive cells using a laser-scanning microplate cytometer. […] Compounds active in the parental c127i cells are likely fluorescent.
NCGC Assay Protocol Summary: Two hundred and fifty cells in 5 uL per well were dispensed into black, clear-bottom 1536-well plates. Twenty-three nL compound was transferred to the assay plate and cells were incubated 30 hours at 37 C. Medium was removed, cells were washed two times with PBS, and fluorescent cells were enumerated as objects between the sizes of 20 to 120 um width and depth using a laser-scanning microplate imager (Acumen Explorer Ex3, TTP Labtech).

For `CN1CSC(=S)N(C)C1`, the outcome was inactive.
